PubChem BioAssay

system: Chordin-like protein 2 (CHRDL2); test: CHRDL2 small-molecule binders, primary screen, biochemical, small-molecule microarray, 635 nm fluorescence (AID 1126); conditions: small-molecule microarray binding, fluorescence 635 nm; higher = more signal;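 note: printed compound slides probed with Chrdl2 protein at 4 µg/mL for 1 h at 4 C; score merges 667 nm emission intensity with signal to noise over three replicate slides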

| Structure (SMILES) | composite z-score |
| --- | --- |
| COC(=O)[C@H](C)NC(=O)CCC1CC(OC(=O)NCCc2ccc(F)cc2)CC2(CCCC(COC(=O)NCCc3ccc(Cl)cc3)O2)O1 (stereo not given in full) | 1.09 |
| C=COC[C@H]1CN2[C@@H](CC[C@@H](C)[C@@H]2c2ccc(Br)cc2)C(=O)O1 | 0.664 |
| CN1C(=O)C2C=CC(C(O)c3ccc(Br)cc3)N(N(c3ccccc3)c3ccccc3)C2C1=O (stereo not given) | -0.815 |
| COC(=O)[C@H](C)NC(=O)[C@@H](C)CO | 0.0899 |
| O=C1[C@H]2[C@H]3[C@H](O)[C@H](O)CC(=NOCc4ccccc4)[C@@H]3CC[C@H]2C(=O)N1Cc1ccccc1 | 0.417 |
| CC(C)[C@@H](OCc1ccccc1)[C@H](C)C=NOC[C@@H](C)[C@H](OCc1ccccc1)C(C)C | 0.457 |
| CCOC(=O)[C@H](Cc1ccccc1)NC(=O)CCC1CC(OC(=O)NCc2ccc3c(c2)OCO3)CC2(CCCC(COC(=O)NCC3CCCCC3)O2)O1 (stereo not given in full) | 0.799 |
| COC(=O)[C@@H]1CC[C@H](C)[C@@H](c2ccc(C)cc2)N1C(=O)c1ccc(C=NOC[C@@H](O)COCc2ccco2)cc1 | -0.177 |
| Cc1cc2c(nc1C)CCCN2CC(O)CN1CCN(C)CC1 (stereo not given) | 0.731 |
| C=C(CCCC)C(=O)CC[C@@H](OC(C)=O)c1cccc(OCCO)c1 | 0.582 |
| CCOC(=O)[C@H](Cc1ccccc1)NC(=O)CCC1CC(OC(=O)NCc2ccc3c(c2)OCO3)CC2(CCCC(COC(=O)NCC(c3ccccc3)c3ccccc3)O2)O1 (stereo not given in full) | 0.226 |
| C#CCCCON=C1C[C@@H](O)[C@@H](O)[C@@H]2[C@@H]3C(=O)N(c4cccc(Oc5ccccc5)c4)C(=O)[C@@H]3CC[C@@H]12 | -0.0255 |
| CC(C)CON=C1C[C@@H](O)[C@@H](O)[C@@H]2[C@@H]3C(=O)N(C[C@@H]4CCCO4)C(=O)[C@@H]3CC[C@H]12 | -0.0163 |
| CCN1C(=O)[C@H]2[C@H]3[C@H](O)[C@H](O)CC(=NO[C@@H]4O[C@H](CO)[C@@H](O)[C@H](O)[C@H]4O)[C@@H]3CC[C@H]2C1=O | -0.229 |
| COc1ccc(-c2ccc3c(n2)CCCN3CC(O)CN2CCCc3nc(C)c(C)cc32)cc1 (stereo not given) | 1.18 |
| CO[C@H]1O[C@H](CO)[C@@H](OC(=O)Nc2ccc3c(c2)OCO3)[C@H](OC(=O)Nc2ccccc2-c2ccccc2)[C@@H]1OC(=O)Nc1ccccc1-c1ccccc1 | -0.116 |
| COC(=O)CC1OC1[C@H](C)[C@@H](OC)C(C)C (stereo not given in full) | 1.03 |
| CO[C@@H]1COC(=O)CC=C[C@@H](C)[C@@H]2C=C[C@H](O)[C@@H](COC(=O)[C@H](C)NC(=O)CC=C[C@H]1C)O2 | 1.54 |
| N#Cc1ccc(NN2C(C(O)c3cc(C(F)(F)F)cc(C(F)(F)F)c3)C=CC3C(=O)N(c4ccccc4)C(=O)C32)cc1 (stereo not given) | -0.904 |
| CCOC(=O)NN=C1C[C@@H](O)[C@@H](O)[C@@H]2[C@@H]3C(=O)N(C[C@@H]4CCCO4)C(=O)[C@@H]3CC[C@@H]12 | 0.0214 |
| COCCOC(=O)N1C(=O)[C@@]2(c3cc(C#CC4(O)CCCCCC4)ccc31)[C@H](C(=O)N1CCN(c3ncccn3)CC1)[C@H]1C(=O)O[C@H](c3ccccc3)[C@H](c3ccccc3)N1[C@@H]2c1ccc(OCCO)cc1 | 0.659 |
| C=CC[C@]1(C(=O)NCc2ccccc2)N=C(c2ccc(OCCCO)cc2)O[C@H]1c1ccccc1 | -0.911 |
| COc1ccc(O[C@H]2C=C[C@@H](c3ccccc3)O[C@@H]2COC(=O)CCC(C)=NOC(C)CN2CCCCc3nc(C)c(C)cc32)cc1 (stereo not given in full) | -0.101 |
| CO[C@@H]1COC(=O)CC=C[C@@H](C)[C@@H]2C=C[C@@H](O)[C@@H](COC(=O)CC=C[C@H]1C)O2 | 1.38 |
| CCOC(=O)[C@H](Cc1ccccc1)NC(=O)CCC1CC(OC(=O)NCCc2ccc(F)cc2)CC2(CCCC(COC(=O)NCC(c3ccccc3)c3ccccc3)O2)O1 (stereo not given in full) | 0.227 |
| C[C@H]1CC[C@@H](C(=O)O)N[C@@H]1c1ccc(C#CCN(C)C)cc1 | 0.591 |
| O=C1NC(=O)C2C1C=CC(C(O)Cc1ccccc1)N2Nc1ccccn1 (stereo not given) | 0.313 |
| CCOC(=O)CCN1C(=O)[C@H]2[C@H]3[C@H](O)[C@H](O)CC(=NOC[C@@H](O)COCc4ccco4)[C@@H]3CC[C@H]2C1=O | 0.457 |
| CC(C)(C)N1C(=O)[C@H]2[C@H]3[C@H](O)[C@H](O)CC(=NOCc4ccccc4)[C@@H]3CC[C@H]2C1=O | 0.831 |
| COC(=O)[C@@]1(Cc2ccccc2)[C@H]2c3cc(C(=O)N4CCCC4)n(Cc4ccccn4)c3C[C@H]2CN1C(=O)c1ccccc1 | 0.331 |
